# Screening results as filed in PubChem.
# A selection: hits, their analogues and other compounds. The true share with any hit is near 1.3%.
# OPRM1-OPRD1 inv: inverse agonist of human OPRM1-OPRD1 heterodimerization. P35372+P41143. cell-based MOR-DOR heterodimer luminescence, inverse agonism. inhibition, % at 9.3 µM. 340,000 compounds, 0.21% hits; in the data active = inhibition above about 22%, passing the limit was not always enough;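 note: 0% = cells with DMSO and 100% = wells without cells with DMSO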
# Target sequence (P35372 whole entry, looked up): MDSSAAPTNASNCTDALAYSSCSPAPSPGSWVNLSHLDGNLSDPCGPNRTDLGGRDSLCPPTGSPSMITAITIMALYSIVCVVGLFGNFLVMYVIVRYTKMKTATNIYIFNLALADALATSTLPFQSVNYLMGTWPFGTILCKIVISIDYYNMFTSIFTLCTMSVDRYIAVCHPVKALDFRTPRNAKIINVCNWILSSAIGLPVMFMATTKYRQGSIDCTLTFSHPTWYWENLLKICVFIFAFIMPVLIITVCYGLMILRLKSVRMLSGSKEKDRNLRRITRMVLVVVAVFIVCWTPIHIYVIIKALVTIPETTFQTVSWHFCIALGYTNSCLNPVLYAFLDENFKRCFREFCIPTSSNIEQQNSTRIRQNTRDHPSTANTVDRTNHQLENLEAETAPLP
# Target sequence (P41143 whole entry, looked up): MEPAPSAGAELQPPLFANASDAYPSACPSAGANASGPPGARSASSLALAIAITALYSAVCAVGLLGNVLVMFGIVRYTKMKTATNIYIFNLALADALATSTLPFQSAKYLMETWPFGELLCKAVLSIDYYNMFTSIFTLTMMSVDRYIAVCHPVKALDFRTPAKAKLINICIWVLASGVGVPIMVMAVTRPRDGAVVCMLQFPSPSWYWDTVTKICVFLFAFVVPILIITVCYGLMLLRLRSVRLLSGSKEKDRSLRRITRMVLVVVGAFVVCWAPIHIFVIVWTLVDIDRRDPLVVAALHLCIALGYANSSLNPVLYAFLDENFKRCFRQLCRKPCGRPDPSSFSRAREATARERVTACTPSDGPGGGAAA
# OPRM1-OPRD1 ag: agonists of human mu-delta opioid receptor heterodimerization | P35372+P41143 | cells, OPRM1-OPRD1 heterodimerization, luminescence | activation, % at 9.3 µM | 340,000 compounds, 0.3% hits;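 note: 0% = vehicle-treated cells and 100% = reference agonist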
# CR mimetic SO: lowers age-related superoxide in aged yeast cells. S. cerevisiae aged cells, superoxide DHE fluorescence; stronger effect = lower value. superoxide response (% of plate mean), % at 10 µM. 330,000 compounds, 0.18% hits. AID 2690;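 active = superoxide response under a set limit, about three screen SD below normal, cut at about 65% in these data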;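 note: yeast aged for seven days with compound at 30 °C before DHE staining; 100% = average MFI of all compound-treated wells on the plate with controls excluded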
# PvdQ acylase: blocks Pseudomonas aeruginosa PvdQ acylase activity | 340,000 compounds, 0.063% hits | purified PvdQ acylase, fluorescence plate reader | AID 488965 | inhibition, % at 10 µM; in the data active = inhibition above about 30%, passing the limit was not always enough;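 note: 0% = vehicle neutral wells and 100% = reference inhibitor wells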
# HTR5A inv ctr: counter-screen for OPRM1-OPRD1 inverse agonists: human HTR5A inverse agonism; P47898; HTR5A cell line, luminescence; inhibition, % at 9.3 µM; 340,000 compounds, 0.083% hits; AID 504634; in the data active = inhibition mostly above about 23%, no sharp cut-off; inactive = mostly below about 18%;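 note: 0% = cells with DMSO and 100% = no-cell wells with DMSO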
# HTR5A ag: activates human HTR5A in OPRM1-OPRD1 agonist counter-screen; activation, % at 9.3 µM; HTR5A agonist assay, luminescence, cell-based; 340,000 compounds, 0.61% hits; P47898; in the data active = activation mostly above about 9.5%, no sharp cut-off; inactive = mostly below about 7.6%;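 note: 0% = cells with vehicle only and 100% = reference agonist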
# MOR-DOR ag conf: OPRM1-OPRD1 heterodimer agonism, confirmation. cells, MOR-DOR heterodimerization, luminescence complementation. AID 504904. activation, % at 9.3 µM. shares compounds with OPRM1-OPRD1 ag. 830 compounds, 45% hits;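 note: 0% = vehicle-treated cells and 100% = reference agonist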
# HTR5A ag ctr2: counter-screen for OPRM1-OPRD1 agonists: human HTR5A agonism; AID 504905; HTR5A agonist counterscreen, cell luminescence; activation, % at 9.3 µM; shares compounds with OPRM1-OPRD1 ag; 830 compounds, 8% hits; in the data active = activation above about 17%;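 note: 0% = vehicle-treated cells and 100% = reference agonist response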
# * hit, by the source's call; i = inactive; · = no result given. Cut-off read from the data, not from the text of the source, unless noted: active = activation above about 18%; inactive = the rest.
SMILES,OPRM1-OPRD1 inv,OPRM1-OPRD1 ag,CR mimetic SO,PvdQ acylase,HTR5A inv ctr,HTR5A ag,MOR-DOR ag conf,HTR5A ag ctr2
O=c1[nH]c(CN2CCN(c3ccccc3)CC2)nc2scc(-c3ccccc3)c12,-10,2,102,5,-11,3,·,·
Cc1ccc(-c2nnn(CC(=O)Nc3ccc(S(=O)(=O)N4CCC(C)CC4)cc3)n2)cc1,-230,47*,125,-2,-65,15*,26*,8
CCN(Cc1ccccc1)S(=O)(=O)c1ccc(C(=O)N(CCCN(C)C)c2nc3c(F)cccc3s2)cc1,i,144*,90,8,-6,-1,26*,3
CN(C)C(CNC(=O)Cc1cccc(C(F)(F)F)c1)c1ccccc1 (stereo unspecified),i,249*,105,9,-5,2,252*,1
COc1ccc(C2CC(c3ccc(OC)cc3)n3nc(NC(=O)c4cccs4)nc3N2)cc1 (stereo unspecified),-134,26*,99,-2,-18,1,48*,2
Cc1ccc([C@@H]2[C@@H]3C(=O)N(c4ccccc4)C(=O)[C@@H]3[C@]3(C)C(=O)N(CC4CC4)CC(=O)N23)o1,6,-1,94,1,-12,5,·,·
CCOC(=O)C1=C(C)N(CCCC(=O)O)C(=O)NC1c1ccccc1OS(=O)(=O)c1ccc(C)cc1 (stereo unspecified),-340,62*,106,-9,5,-2,58*,5
Cc1c(CCOC(=O)c2ccccc2)sc[n+]1CC(=O)c1ccc(Br)cc1,-288,36*,84,-16,-17,6,54*,-1
COc1cc(C(=C(CC(=O)O)C(=O)O)c2ccc3c(c2)OCO3)cc(OC)c1OC,17,-4,·,0,-7,2,·,·
O=C1Cc2c([nH]c3ccc([N+](=O)[O-])cc23)-c2ccccc2N1,-108,22*,·,-2,-3,1,9,2
COc1ccc(Nc2nc(N)nc(CSC(=S)N3CCCCC3C)n2)cc1 (stereo unspecified),10,-2,84,-19,25,0,·,·
CN(C)C(CNC(=O)c1ccc2ccccc2c1)c1ccco1 (stereo unspecified),-158,30*,99,-7,-3,1,33*,4
O=C(NNc1cc(Cl)cc(Cl)c1)c1cccs1,23,-5,71,-7,4,-1,·,·
CCOC(=O)C1=C(C)N(CCCCCC(=O)O)C(=O)NC1c1ccccc1OS(=O)(=O)c1ccc(C)cc1 (stereo unspecified),-335,57*,·,-6,-15,6,4,8
COc1cccc(N2CC(C(=O)Nc3nnc(SCCC4OCCO4)s3)CC2=O)c1 (stereo unspecified),9,-2,102,-16,5,1,·,·
OC(CNCCC(c1ccccc1)c1ccccc1)COc1ccccc1 (stereo unspecified),-105,22*,101,1,-48,0,38*,6
CCCCn1c(N)c(N(CCC(C)C)C(=O)C2CCN(C(=O)c3ccccc3C)CC2)c(=O)[nH]c1=O,-21,3,83,9,-6,12,·,·
Cc1ccc(N2CCN(C(=S)c3ccc(-c4cccc([N+](=O)[O-])c4)o3)CC2)cc1,11,-2,99,4,5,-2,·,·
O=C1C(=O)c2ccc(-c3ccccc3)cc2-c2ccccc21,-118,26*,111,2,-22,5,0,3
COC(=O)C(Cc1c[nH]c2ccccc12)NC(=O)C1CC1 (stereo unspecified),4,-1,123,-13,-5,-3,·,·
CCc1ccc(C(=O)NNc2cc(Cl)cc(Cl)c2)cc1,-16,3,92,-2,-8,-1,·,·
COc1ccc(CNC(=O)CN(CC2CCCO2)C(=O)CNS(=O)(=O)c2ccc(C)cc2)cc1 (stereo unspecified),1,0,89,-7,20,3,·,·
CN(C)C(CNC(=O)/C=C/c1cccc(Cl)c1)c1ccccc1 (stereo unspecified),i,275*,109,-3,9,-3,10,6
COc1cccc(CN(C)C(=O)CCNC(=O)c2ccco2)c1,13,-3,85,-13,-11,3,·,·
CCn1ccnc1CNCc1cn(-c2cc(C)ccc2C)nc1-c1ccccc1,-12,2,87,-9,2,-4,·,·
SMILES,OPRM1-OPRD1 inv,OPRM1-OPRD1 ag,CR mimetic SO,PvdQ acylase,HTR5A inv ctr,HTR5A ag,MOR-DOR ag conf,HTR5A ag ctr2
COc1ccc(C2CC(c3ccc4ccccc4c3OC(C)=O)=NN2C(C)=O)cc1 (stereo unspecified),i,129*,101,-15,10,-3,21*,10
CCOc1ccc(NC(=O)C2CC(=O)N3CCCN=C3S2)cc1 (stereo unspecified),11,-2,107,-14,6,1,·,·
CCCCC(C(=O)NC1CCCC1)N(C(=O)c1snc(C(N)=O)c1N)c1ccc(C)cc1 (stereo unspecified),12,-2,93,14,-24,0,·,·
O=C(c1cccc(C(F)(F)F)c1)C1CCCN(C(=O)/C=C/c2cnc[nH]2)C1 (stereo unspecified),0,0,87,-9,-2,-5,·,·
CN1C(=O)CSc2ccc(NC(=O)N3CCN(c4ccccn4)CC3)cc21,-218,36*,97,-3,-2,1,26*,8
O=C(C[n+]1cnn(CC(=O)c2ccc(Cl)cc2Cl)c1)c1ccc([N+](=O)[O-])cc1,-298,54*,70,-12,-14,4,5,4
CCc1nn2c(=O)c(S(=O)(=O)Nc3ccc(C(C)C)cc3)c(C)nc2s1,-6,1,106,-15,-11,4,·,·
CCCCc1nc2cc(C(=O)NC3CCOC(C)(C)C3)ccc2o1 (stereo unspecified),3,-1,108,5,-1,0,·,·
CC(=O)Nc1c(Br)cc2c(c1Br)Cc1cc(Br)ccc1-2,-176,34*,·,-14,3,-1,19*,6
Cc1ccc(Cl)c2c(N=Nc3ccccc3)c(O)[nH]c12,4,-1,97,6,-15,6,·,·
Cc1cccc(N2CCN(C(=O)COc3ccc4c(C)cc(=O)oc4c3C)CC2)c1C,-1,0,91,-12,-6,3,·,·
CCCCCCCCCCCCCCCC[N+](C)(C)CCN(Cc1ccc(OC)cc1)c1ncccn1,-163,29*,91,4,-32,23,35*,0
CC(=NCCc1ccccc1)C1=C(O)COC1=O,10,-2,93,7,-1,0,·,·
Nc1cc(=O)[nH]c(SCC(=O)c2ccc(O)cc2O)n1,2,0,93,-16,-7,2,·,·
COc1ccc(N2C(=S)N=C(Nc3ccccc3)C23CCCCC3)cc1,-151,29*,98,-8,-5,0,16,5
CCOc1ccc(Nc2c3ccccc3nc3ccccc23)cc1,-100,20*,106,4,-4,-2,37*,1
C=CC[C@@H](CC(=O)N(CCO)Cc1ccccc1)C(=O)N[C@@H](COC(=O)[C@@H](CC=C)CC(=O)OC(C)(C)C)Cc1c[nH]c2ccccc12,-131,29*,119,2,-54,9,2,-3
